High-throughput results deposited in PubChem by several laboratories.
A selection: hits, their analogues and other compounds. The true share with any hit is near 4.1%.
CD11b adhes inh = blocks human CD11b/CD18 adhesion to fibrinogen; K562 CD11b/CD18 adhesion to fibrinogen, ATPlite luminescence; Mn2+ added to activate the integrin; inhibition, % at 10 µM; 93,000 tested, 0.54% active; AID 1497;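 active = primary inhibition of 50% or more at 10 µM, then 40% or more on retest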
Target sequence (P05107 whole entry, looked up, other chains not shown): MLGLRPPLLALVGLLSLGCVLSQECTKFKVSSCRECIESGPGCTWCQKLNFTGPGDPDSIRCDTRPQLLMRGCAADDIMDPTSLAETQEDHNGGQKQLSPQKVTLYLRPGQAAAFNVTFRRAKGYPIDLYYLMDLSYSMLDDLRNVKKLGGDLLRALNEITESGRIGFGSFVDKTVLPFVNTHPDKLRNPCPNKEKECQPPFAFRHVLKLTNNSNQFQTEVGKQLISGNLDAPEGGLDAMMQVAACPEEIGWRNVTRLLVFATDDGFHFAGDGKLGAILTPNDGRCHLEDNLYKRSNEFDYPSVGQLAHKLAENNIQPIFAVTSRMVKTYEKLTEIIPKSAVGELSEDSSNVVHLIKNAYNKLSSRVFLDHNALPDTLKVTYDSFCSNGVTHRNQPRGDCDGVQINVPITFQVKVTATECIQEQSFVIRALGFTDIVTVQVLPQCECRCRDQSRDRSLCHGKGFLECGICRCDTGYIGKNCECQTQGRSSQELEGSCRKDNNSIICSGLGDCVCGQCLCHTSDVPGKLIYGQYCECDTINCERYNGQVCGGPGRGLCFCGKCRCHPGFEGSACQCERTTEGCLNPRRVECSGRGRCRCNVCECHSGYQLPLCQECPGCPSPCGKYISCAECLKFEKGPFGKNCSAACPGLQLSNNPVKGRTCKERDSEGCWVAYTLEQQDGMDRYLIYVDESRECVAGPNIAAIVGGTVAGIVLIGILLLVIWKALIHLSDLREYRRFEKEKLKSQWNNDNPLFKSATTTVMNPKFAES
CD11b adhes enh = enhancers of human CD11b/CD18 binding to fibrinogen; K562 CD11b/CD18 adhesion to fibrinogen, ATPlite luminescence; activation, % at 10 µM; 93,000 tested, 0.07% active; AID 1499;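 active = 10 µM primary screen giving 50% or more activity, confirmed by 40% or more on retest at that dose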
Cav3 T inh = human Cav3.2 channel inhibition, primary screen. AID 449739. B-score at 10 µM. Cav3.2-expressing cells, Fluo-4 calcium fluorescence FDSS; active compounds read low. 100,000 tested, 4% active. O95180;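 active = single-dose well whose peak fluorescence ratio is a statistical outlier from its plate by either plate-standardised score or position-corrected B-score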
MRP resist rev = MRP-mediated drug resistance reversal. H69AR cells + 2 uM doxorubicin, CellTiter-Glo, 72 h. AID 602. differential viability (reversal), % at 10 µM. 85,000 tested, 0.04% active;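 active = viability drop by adding the cancer drug above about 55%, with treated viability meeting a 40% cutoff, limit read from the data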;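 also: larger differential means the compound sensitizes cells more to doxorubicin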
MRP-1 activ = activators of MRP-1; 140,000 tested, 0.61% active; viability increase, % at 10 µM; H69AR cells + doxorubicin, viability rescue, CellTiter-Glo;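 active = viability gain under doxorubicin at or above a set limit, the compound median plus 3 SD, cut at about 4.7% in these data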;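 also: MRP-1 overexpressing cells given doxorubicin 25 µM after compound pretreatment; 18-22 h compound pretreatment then 72 h with doxorubicin before readout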
PTK2B oligo ant = antagonists of human Pyk2 oligomerization; Q14289; Q293 cells, Pyk2 FERM NanoBiT luminescence; active compounds read low; z-score (the deposit names both 25 µM and 10 µM); 99,000 tested, 0.83% active; AID 1347419;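 active = Z-score of -3 or lower, scaled per plate to the spread of control and sample wells; inactive = z-score above -3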;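 also: negative z-score means lost luminescence so less FERM oligomerization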
Hits are given with their value; 0 = inactive; - = no result shown.

SMILES	CD11b adhes inh	CD11b adhes enh	Cav3 T inh	MRP resist rev	MRP-1 activ	PTK2B oligo ant
NC(=O)c1ccc(-n2nnnc2SCc2ccc(F)cc2)cc1	0	0	0	0	0	0
O=C(Nc1ccc(O)cc1)C1CCCO1 (stereo unspecified)	0	0	0	0	28	0
Cc1ccc(-n2c(Cc3cccn3C)nnc2SCC(=O)N2CCc3ccccc32)cc1	0	0	-3.31	-	0	0
COc1cccc(-c2nn(-c3ccccc3)cc2C(=O)n2nnc3ccccc32)c1	0	0	0	0	0	0
COc1ccc(C(C)=O)c2c(O)cccc12	0	0	0	0	0	0
CCOC(=O)c1[nH]c2ccccc2c1NC(=S)Nc1cc(C)ccc1C	-	-	-	-	0	-
CC(C)c1ccccc1NC(=S)NN(Cc1ccccc1)c1ccccc1	-	-	-6.94	0	0	0
CCSc1ccc(-c2nn(-c3ccccc3)cc2/C=C(/C#N)C(=O)NCCCOC)cc1	0	0	-	-	0	-
CCN(CC)S(=O)(=O)c1cccc(-c2nnc(SCCOc3ccc(Cl)cc3)o2)c1	0	0	-7.92	0	0	0
O=C(O)c1ccc(-n2nnnc2SCc2ccccc2)cc1	0	0	0	83	0	0
Cc1ccc(-c2noc(CSc3nnc(Cc4ccccc4)n3-c3cccc(C)c3)n2)cc1	0	0	0	0	0	0
COc1cccc(CNc2ccc(N3CCC(C)CC3)cc2)c1OC	-	-	-7.7	0	0	0
Cc1nc(/C=[N+](\[O-])C(C)(C)/C=N/O)n(O)c1C	0	0	0	0	0	0
O=C(Nc1ccccc1)[C@@H]1CC=C[C@@H]2CCN(Cc3ccc(Cl)c(Cl)c3)C(=O)[C@@H]21	-	-	0	-	-	-
CCN(C(=O)c1ccc2c(Cl)c3c(nc2c1)CCC3)c1cccc(C)c1	-	-	-5.58	-	0	-
O=C(c1ccco1)N1CCN(c2ncnc3c2nnn3Cc2ccccc2Cl)CC1	-	-	0	0	0	0
COc1ccc(OC)c(S(=O)(=O)N(C)CC(=O)N2CCN(c3cccc(Cl)c3)CC2)c1	0	0	-6.8	0	0	0
Cc1ccc(NC(=O)c2ccccc2NS(=O)(=O)c2ccc(Cl)s2)cc1	-	-	-	-	0	-
COc1ccc(NC(=O)C2CCCN2S(=O)(=O)c2ccc3c(c2)CCC(=O)N3)cc1 (stereo unspecified)	0	0	-4.1	0	0	-
COCCCNC(=O)CCc1ccc(S(=O)(=O)Nc2ccc(C)cc2)cc1	0	0	0	0	0	0
CC(=O)c1cc2c(cc1N/C(=N/S(=O)(=O)c1ccc(C)cc1)c1ccccc1)OCO2	-	-	-	-	0	-
O=C(NNC(=O)c1ccc(SCC2CCCO2)c([N+](=O)[O-])c1)c1ccc(Cl)c([N+](=O)[O-])c1 (stereo unspecified)	0	0	0	0	0	0
Cc1cc(NC(=O)CCC(=O)N(Cc2ccco2)C(C(=O)NC2CCCCC2)c2ccccc2)no1 (stereo unspecified)	-	-	-4.4	0	0	0
O=C(Cc1csc(N2CCOCC2)n1)N/N=C/c1ccc(Cl)cc1Cl	55.2	0	0	-	0	0
O=C(Nc1ccc(Cl)cc1)N1CCCC1	0	0	0	0	0	0
SMILES	CD11b adhes inh	CD11b adhes enh	Cav3 T inh	MRP resist rev	MRP-1 activ	PTK2B oligo ant
CN1CCN(C(=S)c2ccc(-c3cccc(Cl)c3Cl)o2)CC1	-	-	-	-	0	-
C=CCOC(=O)C1=C[C@@H](c2ccc(Br)cc2)C[C@@H](OCCCCO)O1	-	-	0	-	-	-
COc1ccc(C2c3c(-c4cc(Cl)c(C)cc4O)n[nH]c3C(=O)N2Cc2cccnc2)cc1OC (stereo unspecified)	0	0	0	0	0	-3.9
Cc1occc1C(=O)NCCc1ccc(Cl)cc1	0	0	0	0	0	0
Cc1cc(C)nc(SCc2nc3ccccc3n2C)n1	0	0	0	0	0	0
CCOC(=O)c1ccc(NC(=O)c2ccc(C)c(S(=O)(=O)N3CCOCC3)c2)cc1	84	0	0	0	0	0
O=S(=O)(NC1CCCCC1)c1ccc(Br)cc1	0	0	0	0	0	0
CCCCCCOC(=O)c1ccc(NC(=O)c2cc(OC)c(OC)c(OC)c2Br)cc1	0	0	0	-	4.9	0
Clc1ccc(C2=CC(c3ccco3)n3ncnc3N2)cc1 (stereo unspecified)	-	-	-5.6	0	0	0
CN(C)S(=O)(=O)c1cccc(NC(=O)COC(=O)c2cccc(S(=O)(=O)N3CCc4ccccc4C3)c2)c1	-	-	-	-	0	-
c1ccc(-c2noc(CSc3nnnn3-c3ccccc3)n2)cc1	0	0	-5	0	0	-
Cc1ccc(NC(=O)Cn2c(=O)oc3cc(S(=O)(=O)N4CCC(C)CC4)ccc32)cc1C	0	0	-5.9	0	0	-
